Most compounds without a hit are left out; they make up all but 17% or so of the library.
TDP1 cell noCPT: qHTS for Inhibitors of human tyrosyl-DNA phosphodiesterase 1 (TDP1): qHTS in cells in absence of CPT; DT40 Tdp1-/- hTDP1 cells, no CPT, ATP luminescence, 48 h; Potency, µM (series often up to 46.2 µM), for inactives: top-dose activity change, negative = growth inhibition, hits mostly inhibitors; 420,000 tested, 15% active; also: % is scaled to controls: 0 for no effect and ±100 for the full control effect; nearly all actives have a fitted effect of over 55% in size
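No-CPT arm: Tdp1-/-;hTDP1 DT40 cells (400/well) plus compounds, incubated ≥48 hr at 37 °C. Readout CellTiter-Glo luminescence.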
HepG2 tox: HepG2 cytotoxicity, counter-screen for TGF-b inhibitors; HepG2 CAGA-GFP viability, ATP luminescence, 18 h; Potency, µM (doses to about 46.1 µM), inactives show at the top dose activity change, negative = cytotoxicity, actives largely listed as cytotoxic; 410,000 tested, 0.76% active
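HepG2 CAGA-GFP cells (1000/well, DMEM with 1% FBS) received compound, then TGF-beta at 500 pg/mL final, and were incubated 18 hours at 37 degrees C. Viability was read by CellTiter-Glo luminescence. Media-only wells were set as complete cell-killing and DMSO as no toxicity.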
TGFb SMAD3 inh: inhibitors of TGF-b signaling | HepG2 CAGA-GFP TGF-b/SMAD3 reporter, GFP fluorescence, 18 h; TGF-beta stimulated, 500 pg/mL final | Potency, µM (highest dose often 46.1 µM), without a hit: top-dose activity, negative = inhibition, usual class: inhibitors | 410,000 tested, 1.2% active; also: % is scaled to controls: 0 for no effect and ±100 for the full control effect; nearly all actives have a fitted effect of over 65% in size
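HEPG2 CAGA-GFP, 1000 cells/well; 2 h settle, 37 C; cpd via pin tool; TGF-b 500 pg/mL final; 18 h, 37 C; GFP imaging ex488/em500-530; %Activity normalised to -TGF-b and +DMSO controls; CRC fit, curve class.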
TDP1 cell CPT: DT40-hTDP1 cell growth loss with CPT; chicken DT40 Tdp1-/-;hTDP1 cells + 20 nM CPT, ATP luminescence, 48 h; Potency, µM (doses to about 46.2 µM), without a hit: at the top dose activity change, negative = growth inhibition, most hits filed as inhibitors; 420,000 tested, 12% active; AID 686979; also: % is scaled to controls: 0 for no effect and ±100 for the full control effect; nearly all actives have a fitted effect of over 55% in size
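Chicken DT40 Tdp1-/- cells complemented with human TDP1, 400 cells/well, exposed to compounds plus 20 nM camptothecin for at least 48 h at 37 C; viability read as ATP content by CellTiter-Glo luminescence.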
HT1080 IDH1KD tx: HT-1080 IDH1 knockdown cell toxicity (counter line); HT-1080 IDH1 knockdown viability, ATP luminescence, 48 h; Potency, µM (series often up to 46.1 µM), for the others: at the highest dose activity, negative = toxicity, usual class: cytotoxic; 360,000 tested, 2% active;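 also: 0% = DMSO wells and -100% = cell-free medium wells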
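Using the IDH1-knockdown HT-1080 line run in the same batch and compound series as the NT line, viability after 48 h at 37 °C was determined by CellTiter-Glo luminescence and expressed as % activity.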
HT1080-NT tox: kills 2HG-producing HT-1080-NT fibrosarcoma cells. HT-1080-NT fibrosarcoma viability, CellTiter-Glo ATP luminescence, 48 h. Potency, µM (series often up to 46.1 µM), for inactives: at the top dose activity, negative = less viability, usual class: cytotoxic. 360,000 tested, 1.6% active. AID 686970;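 also: NT is the 2HG producing partner of a matched IDH1 knockdown line; 0% = DMSO-treated cells and -100% = media-only wells without cells; nearly all actives have a fitted effect of over 55% in size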
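Toxicity toward the 2HG-producing NT line was scored as %Activity, normalised to DMSO and no-cell wells, from CellTiter-Glo luminescence after 48 hours' treatment.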
* hit, by the source's call; u = inconclusive; x = no result shown; ! = a repeat was not active; [ ] = dose if it differs, or a comment. Calls follow the shape of the dose curve; as a rule, active = well fitted curve in the direction sought with a large enough effect; inconclusive = small, poorly fitted or top-dose-only effect, or another doubt; inactive = no such curve, though single readings can be large; an effect the other way counts as inactive or inconclusive. Potency is read from the fitted curve at half-maximal effect.

SMILES | TDP1 cell noCPT | HepG2 tox | TGFb SMAD3 inh | TDP1 cell CPT | HT1080 IDH1KD tx | HT1080-NT tox
CCc1ccccc1NC(=O)c1cc(S(=O)(=O)N2CCCC2)cn1C | -9.5% | -14.5% | u | u | x | x
COc1ccc(CNS(=O)(=O)c2ccc(-n3cccn3)cc2)cc1 | u | -2.3% | 1.4% | u | -14.9% | 0.3%
CC(C(=O)N1CCCC1)N1CCN(c2ccccc2O)CC1 (stereo unspecified) | 4.2% | 11.9% | 3.5% | 5.2% | -2.6% | 5.4%
O=C(Nc1ccc(F)cc1)C1CCN(S(=O)(=O)c2ccc3c(c2)CCCN3C(=O)C2CCC2)CC1 | 8.2µM* | 0.9% | -4.7% | 18.4µM* | x | x
COc1ccccc1Nc1ncc(C(=O)Nc2ccc(OC)c(OC)c2)c2ccccc12 | 16.4µM*! | -15.0% | -11.9% | 18.4µM* | 6.3% | -11.1%
CCOc1ccc2nc(NC(=O)Cn3[nH]c(=O)c4ccccc4c3=O)sc2c1 | 23.1µM* | -25.9% | u | 23.1µM* | 8.5% | 6.0%
COc1cc(-n2c(C)nc3ncn(-c4ccccc4)c3c2=O)cc(OC)c1OC | -24.2% | 8.1% | 2.3% | -2.4% | 0.9% | 3.7%
CC1CCCCN1C(=O)CSc1nc2ccccc2nc1Cc1ccc(Cl)cc1 (stereo unspecified) | u | -1.5% | u | 18.4µM* | x | x
CCOc1cc(-c2cc(C(=O)O)c3c(-c4ccccc4)[nH]nc3n2)ccc1O | 3.6% | 3.6% | -0.3% | 28.3% | x | x
Cc1ccc(CNC(=O)CSc2nc3ccccc3c(=O)n2CCCO)cc1 | -23.7% | -26.1% | -6.6% | -19.3% | -5.2%[9.24 µM] | -3.3%
COc1ccc(-c2c(C#N)sc(C(N)=O)c2-c2ccc(OC)cc2)cc1 | 10.3µM* | -26.2% | u | u | -1.0% | -9.6%
Cn1c(O)c(N=Nc2ccccc2[N+](=O)[O-])c2ccccc21 | -2.4% | 5.4% | -12.9% | 5.1% | 3.2% | 19.0%
Cc1ccccc1-n1cc(-c2ccccc2)nc1SCC(=O)Nc1ccc(F)cc1 | u | -2.8% | u | u | x | x
O=C([O-])c1ccccc1-[n+]1c(-c2ccccc2)cc(-c2ccccc2)cc1-c1ccccc1 | 5.8µM* | 0.6% | u | 4.61µM* | -16.8% | -14.8%
O=C(Nc1ccc(N2CCOCC2)cc1)c1csc(COCCO)n1 | -12.7% | -28.1% | 14.1% | -20.1% | 5.5% | 0.1%
COC(=O)CCCN1C(=O)NC(c2ccc(-c3ccccc3)cc2)C(C(=O)OCc2ccccc2)=C1C (stereo unspecified) | u | -18.5% | -0.2% | u | -4.2% | -4.5%
CCCCNC(=S)NNC(=O)c1cc(C2CC2)nc2ccccc12 | 3.66µM* | -5.9% | u | u | 8.9% | 8.4%
COc1ccc(CC(=O)Nc2ccc(-c3noc(-c4cc(OC)c(OC)c(OC)c4)n3)cc2)cc1 | u | 0.0% | -30.8% | u | u | u
CCN1CCN(CCCNC(=O)c2cnn(-c3ccc(OC)cc3)c2C2CCN(C(=O)OC(C)(C)C)CC2)CC1 | -21.1% | 0.5% | 0.0% | -25.3% | x | x
CC(OC(=O)CC1CC2CCC1C2)C(=O)Nc1cccc(S(=O)(=O)N2CCOCC2)c1 (stereo unspecified) | -15.4% | -49.5% | -10.7% | -25.5% | 0.2% | -2.7%
CCN(C(=O)COC(=O)CCCOc1ccc(Cl)cc1C)c1c(N)n(Cc2ccccc2)c(=O)[nH]c1=O | 16.4µM* | -53.2% | u | 14.6µM* | -2.9% | u
CCn1nc(C(=O)NNC(=O)c2cc(Cl)ccc2OC)c2ccccc2c1=O | u | -4.8% | -20.8% | u | -28.6% | -20.3%
COc1ccc([C@H]2CC(=O)C=C(c3cccc(C(C)C)c3)C2)cc1OC | 16.4µM* | -35.7% | u | 20.6µM* | -2.4% | -16.3%
COc1ccccc1NC(=O)C1=C(C)Nc2nc(SCc3ccccc3)nn2C1c1cccnc1 (stereo unspecified) | u | -13.4% | 0.0% | 20.6µM* | x | x
COc1ccc(CCNC(=O)CSc2nc(=O)n3cc(C)ccc3n2)cc1OC | -2.3% | -3.1% | u | 0.2% | 2.3% | 1.0%
SMILES | TDP1 cell noCPT | HepG2 tox | TGFb SMAD3 inh | TDP1 cell CPT | HT1080 IDH1KD tx | HT1080-NT tox
CC(=O)c1ccc(OCc2cc(C(=O)N3CCCCCCC3)no2)cc1 | 4.11µM* | -70.8% | -3.3% | u | -10.2% | 0.3%
CCOc1ccc2nc(Cl)c(/C=C/C(=O)c3ccco3)cc2c1 | 14.6µM* | -45.8% | u | 10.3µM* | -7.1% | u
CN(C1CCCCC1)S(=O)(=O)c1ccc(S(=O)(=O)N(CC(=O)Nc2ccccc2)C2CC2)cc1 | 23.1µM* | -24.6% | u | u | -5.6% | -17.2%
COc1ccc(NC(=O)N(C)C[C@H]2Oc3c(NC(=O)Nc4ccc(C(F)(F)F)cc4)cccc3C(=O)N([C@H](C)CO)C[C@@H]2C)cc1 | 13µM* | -19.5% | u | 16.4µM* | u | u
CC(=O)N1CCN(c2nc3c(F)cc(F)cc3s2)CC1 | -24.2% | 2.1% | -11.7% | -22.0% | x | x
NS(=O)(=O)c1cccc(NC(=O)COC(=O)CSCc2ccccc2)c1 | 0.0% | 5.6% | -0.1% | -7.4% | -3.2% | -8.2%
COc1cc2oc(=O)cc(-c3ccc(-c4ccc(C)cc4)cc3)c2c(OC)c1OC | u | 3.1% | 3.8% | u | 12.5% | 16.2%
N#Cc1cccc(NC(=O)C2CCN(c3nc(-c4ccc(Cl)cc4)no3)CC2)c1 | 16.4µM* | -28.9% | -23.6% | 13µM* | x | x
Cc1cccc(CNc2ncncc2-c2ccc(C(=O)N(C)C)cc2)c1 | 3.66µM* | x | x | u | x | x
CCN(C(=O)COC(=O)c1ccccc1NCCO)c1cccc2ccccc12 | 18.4µM* | -12.0% | -0.7% | -28.7% | 2.2% | -5.4%
O=C(CC1NCCc2ccccc21)Nc1ccccc1 (stereo unspecified) | 4.4% | 0.2% | 3.9% | 3.1% | 4.0% | -18.2%
CCCN(CCC)S(=O)(=O)c1ccc(C(=O)N2CCn3c4c(c5cc(C)ccc53)CCCC42)cc1 (stereo unspecified) | u | -5.8% | -0.1% | 16.4µM* | x | x
Cc1cccc(NC(=O)CSc2n[nH]c(-c3ccncc3)n2)c1C | -29.2% | 0.3% | u | 11.6µM* | 5.1% | 3.4%
